# Source: PubChem BioAssay (EPA / NIEHS)
# The source made the active and inactive calls. The calls were made as follows: active = hit-call score of the fitted dose curve at least 0.9, where 1 is the maximum; inactive = score below 0.9.
# Test: ATG_ERE_CIS: Attagene CIS-FACTORIAL HepG2 Assay for Estrogen Response Element (ERE) (AID 2282940)
# Conditions: HepG2 ERE cis-reporter, Attagene RNA transcript; actives raise or lower the signal
# Procedure: ATG_CIS is a cell-based, multiplexed-readout assay that uses HepG2, a human liver cell line, with measurements taken at 24 hours after chemical dosing in a 24-well plate.ATG_ERE_CIS is one of 52 assay component(s) measured or calculated from the ATG_CIS assay. It is designed to make measurements of mRNA induction, a form of inducible reporter, as detected with fluorescence intensity signals by Reverse transcription polymerase chain reaction (RT-PCR) and Capillary electrophoresis technology.Data from the assay component ATG_ERE_CIS was analyzed into 1 assay endpoint. This assay endpoint, ATG_ERE_CIS, was analyzed with bidirectional fitting relative to DMSO as the negative control and baseline of activity. Using a type of inducible reporter, measures of mRNA for gain or loss-of-signal activity can be used to understand the reporter gene at the transcription factor-level as they relate to the gene ESR1. Furthermore, this assay endpoint can be referred to as a primary readout, because this assay has produced multiple assay endpoints where this one serves a reporter gene function. To generalize the intended target to other relatable targets, this assay endpoint is annotated to the nuclear receptor intended target family, where the subfamily is steroidal.
# Human liver HepG2 cells are transiently transfected with multiple reporter transcription units (MRTUs) in 6-well plates using FuGene 6 reagent (Roche; 3 ml FuGene/1 mg DNA). The MRTU constructs are regulated by a cis-regulating element (promoter). […] A major difference between the CIS and TRANS system is that in CIS activities of endogenous TFs are measured, whereas the TRANS assay evaluates changes in activities of exogenous, chimeric NR-Gal4 proteins. […] At the end of 24 hour incubation, total RNA was isolated using TriZol reagent (Invitrogen). The isolated RNA is then reverse-transcribed using oligo(dT) primer and Mo-MLV reverse transcriptase (Invitrogen) with DNAse I (Ambion) treatment for 30 min. The one-tenth of the produced cDNA was amplified by PCR using Taq DNA polymerase (Invitrogen) and two reporter sequence-specific primers. The PCR products were fluorescently labeled by primer extension with 6-arboxyfluorescein (6-FAM) 5'-labeled reporter sequence-specific primer (2 min at 95 C, 20 s at 68 C and 10 min at 72 C) and these products were digested with 5U of HpaI (New England Biolabs) for 2h at 37 C. The fragments were purified using Qiaquick PCR columns (Qiagen), analyzed on an ABI 3130xL genetic analyzer (Applied Biosystems) with peak positions identified by using a set of X-rhodamine (ROX)-labeled MapMarker1000 molecular weight standards (BioVentures). The raw capillary electrophoresis data was processed using Attagraph software (Attagene).
SMILES,outcome,AC50
CC12CCC(CC1)C(C)(C)O2,inactive,–
CC(=O)c1ccccc1O,inactive,–
CC(=O)OC1CCCCC1,inactive,–
CC(=O)OCc1ccccc1,inactive,–
C=C(C)[C@@H]1CC=C(C)CC1,inactive,–
CCN(CC)c1cccc(C)c1,inactive,–
CO[Si](CCCS)(OC)OC,–,68.7 µM (active)
CC(CC(C)C)=NO,inactive,–
O=C(Oc1ccccc1)c1ccccc1O,inactive,–
CCCCCCOc1ccc(N)cc1,inactive,–
CCCCCCOC(=O)CCCCC(=O)OCCCCCC,–,27.5 µM (active)
C=Cc1ccc(OC(C)=O)cc1,–,35.9 µM (active)
C=CC(=O)O[C@H]1C[C@@H]2CC[C@@]1(C)C2(C)C,–,24.9 µM (active)
O=C1CCCCCCCCCCC1,inactive,–
CC(=O)/C=C/C1C(C)=CCCC1(C)C (stereo not given),–,44.7 µM (active)
CC/C=C\CCOC(=O)c1ccccc1O,inactive,–
N#CC1(N)CCCCC1,inactive,–
CCCCC1CCC(=O)O1 (stereo not given),inactive,–
CCCCCCCC(=O)OCC(COC(=O)CCCCCCC)OC(=O)CCCCCCC,inactive,–
CCCCC(CC)COC(=O)/C=C/c1ccc(OC)cc1 (stereo not given),inactive,–

SMILES,outcome,AC50
Nc1cccc(N)n1,inactive,–
CC1=CP(=O)(c2ccccc2)CC1 (stereo not given),inactive,–
COC(=O)C=Cc1ccccc1,inactive,–
C=C[C@@]1(C)CC(=O)[C@]2(O)[C@@]3(C)[C@@H](O)CCC(C)(C)[C@@H]3[C@H](O)[C@H](OC(C)=O)[C@@]2(C)O1,–,0.895 µM (active)
CC(C)C(=O)OCCc1ccccc1,inactive,–
CCCCCCO,inactive,–
CCNc1nc(NC(C)(C)C)nc(OC)n1,inactive,–
Cc1cc(C)n(CO)n1,inactive,–
CC(=O)OC(C)c1ccccc1 (stereo not given),inactive,–
CCCc1ccc(O)c(OC)c1,inactive,–
CCCCCCCCCCCCC,inactive,–
CC=C(C)C(C)=O,inactive,–
CCCCC(C=O)CC (stereo not given),inactive,–
N#Cc1ccc(C2CCCc3cncn32)cc1 (stereo not given),–,25.4 µM (active)
C=CCCCCCCCCO,inactive,–
CC1=CCC(C(C)C)C=C1 (stereo not given),inactive,–
Cc1c(C(=O)c2c[nH]n(C)c2=O)ccc(S(C)(=O)=O)c1C1=NOCC1,inactive,–
Nc1ncnc2nc[nH]c12,inactive,–
O=C(Oc1ccccc1)c1ccccc1C(=O)Oc1ccccc1,inactive,–
CC(C)c1cccc(C(C)C)c1N,inactive,–
